# Screening data deposited in PubChem by National Center for Advancing Translational Sciences (NCATS).
# Most compounds without a hit are left out; they make up all but 9.9% or so of the library.
# KB-3-1 tox: kills parental KB-3-1 adenocarcinoma cells; 1.4% of 400,000 active; Potency, µM (top dose mostly 46.1 µM), usual class: cytotoxic; KB-3-1 viability, CellTiter-Glo ATP luminescence, 72 h; note: potency is the fitted concentration of half-maximal effect; % is set by controls: 0 for no effect and ±100 for the full control effect; nearly all actives have a fitted effect of over 60% in size
#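 KB-3-1 cells, DMEM (no phenol red) + 10% FBS; compound by pin transfer, 72 h, 37 °C. Readout: CellTiter-Glo luminescence after 10 min. Data normalized, curve-fitted.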
# MCF10A rereplic: DNA re-replication induction in MCF 10a cells | MCF 10A DNA re-replication, Hoechst nuclear intensity, 48 h | Potency, µM (top dose mostly 46.1 µM), without a hit: top-dose activity, positive = re-replication, usual class: activators | 2.9% of 350,000 active | AID 624296; note: potency is the fitted concentration of half-maximal effect; % of control where 0% means no effect; nearly all actives have a fitted effect of over 50% in size
# KB-V1 cytotox: kills drug-selected multidrug resistant KB-V1 cells. KB-V1 MDR cells viability, CellTiter-Glo, 72 h. Potency, µM (series often up to 46.1 µM), hits mostly cytotoxic. 3.4% of 400,000 active; note: potency is the fitted concentration of half-maximal effect; % is set by controls: 0 for no effect and ±100 for the full control effect; nearly all actives have a fitted effect of over 60% in size
#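 Luminescent ATP read-out (CellTiter-Glo, 10 min) measures survival of drug-selected KB-V1 MDR cells after 72 h, 37 degrees C compound exposure. Medium: phenol-red-free DMEM, 10% FBS. Values from fitted concentration-response curves.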
# IL-1B inflam inh: inhibitors of inflammasome signaling (IL-1 beta secretion). THP-1 LPS/ATP IL-1B secretion, AlphaLISA, 16 h; stronger effect = lower value. activity change, % at 57.5 µM. 4.7% of 360,000 active; in the data active = activity change below about -50%; inconclusive = mostly about -30% to -49%; note: % is set by controls: 0 for no effect and ±100 for the full control effect
#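 THP-1 cells pretreated 1 hr with compounds (up to 57.5 uM final), then stimulated with LPS (250 ng/mL final) plus ATP (1.25 mM final); secreted IL-1B measured by AlphaLISA after 16 hr, decreased signal indicating inhibition.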
# SW480 rerep: inducers of DNA re-replication in SW480 colon cancer cells. Potency, µM (doses to about 46.1 µM), without a hit: at the top dose re-replication activation, hits mostly activators. AID 624297. SW480 DNA re-replication, Hoechst DNA content imaging, 48 h. 1.8% of 340,000 active; note: potency is the fitted concentration of half-maximal effect; % of control where 0% means no effect; nearly all actives have a fitted effect of over 55% in size
#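 Image-based read-out: total Hoechst fluorescence of nuclei (405 nm excitation, 500-530 nm emission), with hits raising the fraction of high-intensity nuclei. SW480 colon cells incubated 48 hr with compounds at 37 C.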
# * hit, by the source's call; i = inactive; u = inconclusive; x = no result shown. Unless noted, calls come from the whole dose curve; as a rule, active = well fitted curve in the direction sought with a large enough effect; inconclusive = small, poorly fitted or top-dose-only effect, or another doubt; inactive = no such curve, though single readings can be large; an effect the other way counts as inactive or inconclusive.
SMILES,KB-3-1 tox,MCF10A rereplic,KB-V1 cytotox,IL-1B inflam inh,SW480 rerep
Cc1c(C(=O)N2CCN(S(=O)(=O)c3ccccc3)CC2)oc2ccc(Br)cc12,i,10%,i,-27,-7%
CS(=O)(=O)c1ccc2nc(NC(=O)c3ccccc3Br)sc2c1,i,-11%,i,-12,-6%
COC(=O)C1=CN(CC2CCCO2)C=C(C(=O)OC)C1c1ccsc1 (stereo not given),i,6%,i,-10,-19%
COc1ccccc1[C@]1(C)ON(c2ccccc2C(F)(F)F)C1=O,i,14%,u,-100*,9%
Cc1ccc(CNC(=O)c2ccc3c(O)c(S(=O)(=O)c4ccc(Cl)cc4)c(=O)[nH]c3c2)cc1,i,x,i,x,x
C/C(CC(=O)Nc1cccc(Br)c1)=N\NC(=O)c1ccc(O)cc1O,i,1%,i,-3,2%
CCCn1c(N)c(N(CCOC)C(=O)Cc2ccc(S(=O)(=O)N3CCOCC3)s2)c(=O)[nH]c1=O,i,-1%,i,-3,-5%
O=C1C=C(c2ccc(-c3ccccc3)cc2)C[C@@H](c2ccc(F)cc2)C1,i,11%,i,-23,-8%
COc1ccc(C(=O)Nc2cc(C)nn2-c2cccc(F)c2)cc1OC,i,u,i,-20,-5%
CC(=O)c1ccc(Sc2nnnn2-c2ccccc2)c([N+](=O)[O-])c1,u,u,u,-100*,u
CCSc1ccccc1C(=O)NCCc1ccccc1,i,0%,u,0,-2%
CNc1c2cccc(C)c2nc2c(C(=O)NCCN(C)C)cccc12,0.29µM*,-11%,u,-117*,u
CCCC[C@@H](CNC)NC[C@H](Cc1ccc(O)cc1)NCCc1ccc(OCC)cc1,i,u,u,-27,u
CCN(CC)C(=O)Cn1nc(-c2ccc(Cl)cc2)c2ccccc2c1=O,i,10%,i,-19,-4%
Nc1nc2ncccn2c1-c1ccc(F)cc1,i,x,i,29,x
CCOC(=O)CCCCC(=O)c1[nH]c(=O)[nH]c1CSCCO,i,3%,i,-84*,-2%
CC1CCCN(c2sc(S(C)(=O)=O)nc2S(=O)(=O)c2ccc(Cl)cc2)C1 (stereo not given),i,8%,u,-71*,25%
Cc1ccccc1CN1C(=O)c2ccccc2S(=O)c2ccc(C(=O)NCc3ccco3)cc21 (stereo not given),i,x,i,x,x
CN(CCc1ccccc1)C(=O)c1cccc(NC(=O)Cc2cccc([N+](=O)[O-])c2)c1,i,6%,i,u,-3%
O=C(Nc1ccc2oc(-c3ccncc3)nc2c1)c1ccc2c(c1)OCCO2,i,u,i,-2,u
COC(=O)c1ccc(S(=O)(=O)N2Cc3ccccc3C2)cc1,i,0%,i,33,-4%
Cc1[nH]c2ccccc2c1/C=N\NC(=O)c1ccccc1Cl,i,x,i,23,x
N#Cc1cccnc1N1CCN(C(=O)c2cccc3c2C(=O)c2ccc(Cl)cc2S3(=O)=O)CC1,u,0%,i,-99*,4%
Cc1noc(C)c1CSc1nc2ccccc2nc1NS(=O)(=O)c1ccc(Cl)cc1,u,2.6µM*,u,32,2%
FC(F)Oc1ccc(NC(=S)NNc2ccnc3cc(Cl)ccc23)cc1,16µM*,u,u,-93*,12µM*
SMILES,KB-3-1 tox,MCF10A rereplic,KB-V1 cytotox,IL-1B inflam inh,SW480 rerep
COc1ccccc1OCCn1c(=S)[nH]c2ccccc21,u,u,23µM*,11,u
CCCCC(=O)NC(c1ccccc1OC)c1ccc2cccnc2c1O (stereo not given),6.5µM*,26%,u,180,0.73µM*
CCOc1ccc(NC(=O)OCCN2CCN(CCc3ccccc3)C(C)C2)cc1 (stereo not given),u,u,i,-70*,5%
COc1ccc(C)cc1NC(=O)CC1NCCNC1=O (stereo not given),i,x,i,x,x
O=C(NC[C@@H]1CCCO1)c1cccc2c1C(=O)c1ccc(Cl)cc1S2(=O)=O,i,-30%,i,-54*,-5%
COc1ccc(CCNC(=O)CCn2c(=O)c3ccccc3n(Cc3c(C)cc(C)cc3C)c2=O)cc1OC,i,x,u,x,x
CC1(C)CC(=O)C2=C(C1)OC(N)=C(C#N)C2c1cc2c(cc1[N+](=O)[O-])OCO2 (stereo not given),i,4%,i,21,-5%
COc1ccc(-c2cc(C)no2)cc1S(=O)(=O)NCCCN1CCCCCC1,i,26%,i,-51*,u
Cn1nnc2c(N3CCCCC3)ncnc21,i,x,i,x,x
COc1ccc(C(=O)Nc2nc3ccccc3c(=O)[nH]2)cc1,i,-3%,i,22,-3%
CC(=O)NC12CC3CC(C1)CC(C(=O)NCc1ccc(C)cc1)(C3)C2,u,u,i,3,-13%
CCCCn1c(SCc2nc3ccccc3s2)nc2ccccc2c1=O,23µM*,u,u,0,-5%
Cc1nonc1NC(=O)CSc1nc(CCC2CCCC2)nc2ccccc12,i,7.3µM*,i,-7,-5%
Nc1ncnc2c1ncn2[C@@H]1O[C@H](CNS(=O)(=O)c2cc(S(=O)(=O)c3ccccc3)cs2)[C@@H](O)[C@H]1O,i,u,i,-4,-4%
COc1cc(C(=O)O[C@H]2CC(C)=CC[C@@]3(C)CC[C@@](O)(C(C)C)[C@H]23)ccc1O,i,-17%,i,46,4%
CCOC(=O)[C@@H](N)CS,x,-3%,x,x,-3%
Cc1cc(NC(=O)Nc2nnc(N3CCCCCC3)s2)ccc1Br,i,x,i,x,x
CCCCCCCC/C=C\CCCCCCCC(=O)NCc1ccc(O)c(OC)c1,x,24µM*,x,x,-4%
Cc1ccc2nc(CSc3nc(C)cc(C)c3C#N)[nH]c2c1,i,1.8µM*,i,27,4.6µM*
CCOc1ccc(/C=C/C(=O)c2ccccc2)cc1OC,i,u,i,-103*,u
O=C(Nc1nc2ccc(F)cc2s1)C1CCN(S(=O)(=O)c2cc([N+](=O)[O-])ccc2Cl)CC1,15µM*,u,15µM*,-91*,u
CS(=O)(=O)c1cccc(C(=O)OCC(=O)Nc2ccc3c(c2)OCO3)c1,x,2%,x,-1,4%
CC(C)C(N)c1csc(NC(=O)Nc2ccc(OC(F)(F)F)cc2)n1 (stereo not given),u,x,i,-70*,x
CCCN(CCC)c1cc(C)nc2nc(-c3ccc(Cl)cc3)nn12,i,x,i,x,x
